Results: PubChem BioAssay AID2577 (National Center for Advancing Translational Sciences (NCATS), 2010)
Calls of active or inactive are those of the source. Calls follow the shape of the dose curve; as a rule, active = well fitted curve in the direction sought with a large enough effect; inactive = no such curve, though single readings can be large or run the other way.

These compounds were tested against Lysosomal alpha-glucosidase (Homo sapiens) (UniProt P10253) (assay: qHTS Assay for Inhibitors and Activators of N370S glucocerebrosidase as a Potential Chaperone Treatment of Gaucher Disease: Alpha-Glucosidase Counterscreen). Conditions: purified human alpha-glucosidase, 4MU-alpha-glucoside fluorescence.
From the text: NIH Chemical Genomics Center [NCGC] NIH Molecular Libraries Probe Production Centers Network [MLPCN] MLPCN Grant: MH086442-01 Assay Submitter (PI): Wei Zheng Glucocerebrosidase (GC) catalyzes the hydrolysis of beta-glucocerebroside to glucose and ceramide in lysosomes. Mutations in the glucocerebrosidase gene result in Gaucher disease, an autosomal recessive lysosomal storage disorder. Many of the mutations encountered in patients with Gaucher disease are missense alterations that may cause misfolding, decreased stability and/or mistrafficking of this lysosomal protein. […] These inhibitors include iminosugar analogs and three non-iminosugar inhibitors identified from a previous HTS of 62,000 compounds with the wild type recombinant enzyme. However, the enhancement of enzyme activity by the chaperone action of an enzyme inhibitor must be balanced against the direct inhibition of the enzyme. An enzyme activator could also function as a chaperone by binding to the enzyme and helping to correct its misfolding and mistrafficking. While activators for GC have not yet been identified, they may have better therapeutic potential than inhibitors. Therefore the discovery and development of chemical activators may provide a new strategy for the chaperone therapy. To characterize compound selectivity, selected hits from the primary screen were screened against purified alpha-glucosidase, a related sugar hydrolase. Alpha-glucosidase is responsible for hydrolysis of terminal, non-reducing 1,4-linked alpha-D-glucose residues with release of alpha-D-glucose.
NCGC Assay Protocol Summary: This is a fluorogenic enzyme assay with 4-methylumbelliferyl-alpha-D-[…] as the substrate and human alpha-glucosidase as the enzyme preparation. Upon the hydrolysis of this fluorogenic substrate, the resulting product, 1. 4-methyllumbelliferone, can be excited at 365 nm and emits at 440 nm which can be detected by a standard fluorescence plate reader. Data were normalized to the controls for basal activity (without enzyme) and 100% activity (with enzyme). The AC50 values were determined from concentration-response data modeled with the standard Hill equation. Assay buffer: 50 mM citric acid (titrated with potassium phosphate to pH 5.0), 0.005% Tween-20, pH 5.0. (pH 5.0 is an optimal condition for this enzyme assay) 1536-well assay protocol for the human alpha-glucosidase: (1) Add 2 ul/well of enzyme (4 nM final) (2) Add 23 nL compounds in DMSO solution. The final titration was 0.7 nM to 77 uM. (3) Add 1 ul of substrate (400 uM final) (4) Incubate at room temperature for 20 min. (5) Add 2 ul stop solution (1M NaOH and 1M Glycine mixture, pH 10) (6) Detect the assay plate in a ViewLux plate reader (PerkinElmer) with Ex=365 nm and Em=440nm. Keywords: Alpha-glucosidase, Pompe Disease, pharmacological chaperone, chaperone therapy, high throughput screening, alpha-glucosidase inhibitor, MLSMR, MLSCN, NIH Roadmap, qHTS and NCGC
For `O=S(=O)(c1ccc(OC(F)(F)F)cc1)N1CCN(c2nc(-c3ccccc3)nc3ccccc23)CC1`, the max response was -5.72% (inactive).
With `CCOC(=O)c1ccc(S(=O)(=O)N2CCN(c3nc(-c4ccccc4)nc4ccccc34)CC2)cc1` the max response was -5.28% (inactive).
With `Cc1ccc(S(=O)(=O)N2CCN(c3nc(-c4ccccc4)nc4ccccc34)CC2)cc1` the max response was -13.1% (inactive).
For `O=S(=O)(c1cccc(C(F)(F)F)c1)N1CCN(c2nc(-c3cccs3)nc3cc(Cl)ccc23)CC1`, the max response was -7.27% (inactive).
For `O=S(=O)(c1ccccc1Cl)N1CCN(c2nc(-c3cccs3)nc3ccccc23)CC1`, the max response was -12.9% (inactive).
With `NS(=O)(=O)c1ccc(S(=O)(=O)N2CCN(c3nc(-c4ccccc4)nc4ccccc34)CC2)cc1` the max response was -7.36% (inactive).
`O=S(=O)(c1ccc(F)cc1)N1CCN(c2nc(-c3cccs3)nc3cc(Cl)ccc23)CC1` was tested, and the max response was -15.8% (inactive).
For `O=[N+]([O-])c1ccccc1S(=O)(=O)N1CCN(c2nc(-c3cccs3)nc3ccccc23)CC1`, the max response was -3.63% (inactive).
In the case of `N#Cc1ccc(S(=O)(=O)N2CCN(c3nc(-c4ccccc4)nc4ccccc34)CC2)cc1`, the max response is reported as -5.2% (inactive).
`O=[N+]([O-])c1ccccc1S(=O)(=O)N1CCN(c2nc(-c3ccccc3)nc3ccccc23)CC1` was tested, and the max response was -3% (inactive).
In the case of `O=S(=O)(c1ccc2ccccc2c1)N1CCN(c2nc(-c3ccccc3)nc3ccccc23)CC1`, the max response is reported as -4.15% (inactive).
In the case of `O=S(=O)(c1ccc(Cl)cc1)N1CCN(c2nc(-c3ccccc3)nc3ccccc23)CC1`, the max response is reported as -10.6% (inactive).
With `S=C(NCCCc1cnc[nH]1)NCCCN(Cc1ccc(Cl)c(Cl)c1)c1ccc(Br)cn1` the max response was -4.15% (inactive).
`O=S(=O)(c1ccc(F)cc1)N1CCN(c2nc(-c3ccccc3)nc3cc(Cl)ccc23)CC1` was tested, and the max response was -12.7% (inactive).
With `CC(=O)c1ccc(S(=O)(=O)N2CCN(c3nc(-c4ccccc4)nc4ccccc34)CC2)cc1` the max response was -3.56% (inactive).
With `O=S(=O)(c1ccc2c(c1)OCCO2)N1CCN(c2nc(-c3ccccc3)nc3ccccc23)CC1` the max response was -3.22% (inactive).
For `N#Cc1ccccc1S(=O)(=O)N1CCN(c2nc(-c3cccs3)nc3ccccc23)CC1`, the max response was -5.04% (inactive).
For `O=S(=O)(c1ccccc1Br)N1CCN(c2nc(-c3ccccc3)nc3ccccc23)CC1`, the max response was -18.6% (inactive).
In the case of `CC(C)(C)c1ccc(S(=O)(=O)N2CCN(c3nc(-c4cccs4)nc4ccccc34)CC2)cc1`, the max response is reported as -6.75% (inactive).
`O=S(=O)(c1ccc(F)cc1)N1CCN(c2nc(-c3ccc(F)cc3)nc3cc(Cl)ccc23)CC1` was tested, and the max response was -3.75% (inactive).
`COc1ccc(-c2nc(N3CCN(S(=O)(=O)c4ccc(C)cc4)CC3)c3ccccc3n2)cc1` was tested, and the max response was -0.975% (inactive).
In the case of `O=S(=O)(c1ccccc1C(F)(F)F)N1CCN(c2nc(-c3ccccc3)nc3ccccc23)CC1`, the max response is reported as -7.6% (inactive).
With `O=S(=O)(c1cccc(Br)c1)N1CCN(c2nc(-c3cccs3)nc3ccccc23)CC1` the max response was -9.65% (inactive).
With `O=S(=O)(c1ccc2c(c1)OCCO2)N1CCN(c2nc(-c3cccs3)nc3ccccc23)CC1` the max response was -3.67% (inactive).
`CC(=O)c1ccc(S(=O)(=O)N2CCN(c3nc(-c4cccs4)nc4ccccc34)CC2)cc1` was tested, and the max response was -5.52% (inactive).
In the case of `CCOc1ccc(S(=O)(=O)N2CCN(c3nc(-c4ccccc4)nc4ccccc34)CC2)cc1OCC`, the max response is reported as -7.31% (inactive).
With `O=S(=O)(c1cccc(Cl)c1)N1CCN(c2nc(-c3ccccc3)nc3ccccc23)CC1` the max response was -3.54% (inactive).
In the case of `O=S(=O)(c1ccc(C(F)(F)F)cc1)N1CCN(c2nc(-c3ccccc3)nc3ccccc23)CC1`, the max response is reported as -6.24% (inactive).
For `Cc1ccc(S(=O)(=O)N2CCN(c3nc(-c4cccs4)nc4ccccc34)CC2)cc1`, the max response was -8.42% (inactive).
For `CCOC(=O)c1ccc(S(=O)(=O)N2CCN(c3nc(-c4cccs4)nc4ccccc34)CC2)cc1`, the max response was -8.25% (inactive).
`COc1ccc(S(=O)(=O)N2CCN(c3nc(-c4cccs4)nc4ccccc34)CC2)cc1` was tested, and the max response was -3.66% (inactive).
`O=S(=O)(c1ccc(F)cc1)N1CCN(c2nc(-c3ccccc3)nc3ccccc23)CC1` was tested, and the max response was -3.53% (inactive).
With `O=S(=O)(c1ccc(Br)cc1)N1CCN(c2nc(-c3ccccc3)nc3ccccc23)CC1` the max response was -1.71% (inactive).
`Cc1ccc(-c2nc(N3CCN(S(=O)(=O)c4ccc(F)cc4)CC3)c3ccc(Cl)cc3n2)cc1` was tested, and the max response was -14.5% (inactive).
`O=S(=O)(c1ccccc1Br)N1CCN(c2nc(-c3cccs3)nc3ccccc23)CC1` was tested, and the max response was -2.87% (inactive).
`O=S(=O)(c1cccc(C(F)(F)F)c1)N1CCN(c2nc(-c3cccs3)nc3ccccc23)CC1` was tested, and the max response was -4.78% (inactive).
In the case of `CC(C)(C)c1ccc(S(=O)(=O)N2CCN(c3nc(-c4ccccc4)nc4ccccc34)CC2)cc1`, the max response is reported as -7.51% (inactive).
`O=S(=O)(c1ccc(Cl)cc1)N1CCN(c2nc(-c3ccc(F)cc3)nc3cc(Cl)ccc23)CC1` was tested, and the max response was -5.47% (inactive).
With `O=S(=O)(c1cccc(Cl)c1)N1CCN(c2nc(-c3cccs3)nc3ccccc23)CC1` the max response was -11.5% (inactive).
With `O=S(=O)(c1ccccc1)N1CCN(c2nc(-c3cccs3)nc3ccccc23)CC1` the max response was -12.9% (inactive).
